In the supplement of paper PMC11732987, “Enantioselective OTUD7B fragment discovery through chemoproteomics screening and high-throughput optimisation” (Communications Chemistry, 2025):

How the values were obtained:
Test in all cases: log2 ratio of Biotin-Ahx-Ub-VS probe labelling (fragment/DMSO); higher = less target engagement (more negative = stronger competition), active = hit call of the paper (q ≤ 0.05, log2 ratio ≤ -1)
Conditions in all cases: compound concentration: 200 uM; treatment time: 3 h
[1] = molecular target: T1, USP19 (UniProt O94966)
T1 sequence (whole entry): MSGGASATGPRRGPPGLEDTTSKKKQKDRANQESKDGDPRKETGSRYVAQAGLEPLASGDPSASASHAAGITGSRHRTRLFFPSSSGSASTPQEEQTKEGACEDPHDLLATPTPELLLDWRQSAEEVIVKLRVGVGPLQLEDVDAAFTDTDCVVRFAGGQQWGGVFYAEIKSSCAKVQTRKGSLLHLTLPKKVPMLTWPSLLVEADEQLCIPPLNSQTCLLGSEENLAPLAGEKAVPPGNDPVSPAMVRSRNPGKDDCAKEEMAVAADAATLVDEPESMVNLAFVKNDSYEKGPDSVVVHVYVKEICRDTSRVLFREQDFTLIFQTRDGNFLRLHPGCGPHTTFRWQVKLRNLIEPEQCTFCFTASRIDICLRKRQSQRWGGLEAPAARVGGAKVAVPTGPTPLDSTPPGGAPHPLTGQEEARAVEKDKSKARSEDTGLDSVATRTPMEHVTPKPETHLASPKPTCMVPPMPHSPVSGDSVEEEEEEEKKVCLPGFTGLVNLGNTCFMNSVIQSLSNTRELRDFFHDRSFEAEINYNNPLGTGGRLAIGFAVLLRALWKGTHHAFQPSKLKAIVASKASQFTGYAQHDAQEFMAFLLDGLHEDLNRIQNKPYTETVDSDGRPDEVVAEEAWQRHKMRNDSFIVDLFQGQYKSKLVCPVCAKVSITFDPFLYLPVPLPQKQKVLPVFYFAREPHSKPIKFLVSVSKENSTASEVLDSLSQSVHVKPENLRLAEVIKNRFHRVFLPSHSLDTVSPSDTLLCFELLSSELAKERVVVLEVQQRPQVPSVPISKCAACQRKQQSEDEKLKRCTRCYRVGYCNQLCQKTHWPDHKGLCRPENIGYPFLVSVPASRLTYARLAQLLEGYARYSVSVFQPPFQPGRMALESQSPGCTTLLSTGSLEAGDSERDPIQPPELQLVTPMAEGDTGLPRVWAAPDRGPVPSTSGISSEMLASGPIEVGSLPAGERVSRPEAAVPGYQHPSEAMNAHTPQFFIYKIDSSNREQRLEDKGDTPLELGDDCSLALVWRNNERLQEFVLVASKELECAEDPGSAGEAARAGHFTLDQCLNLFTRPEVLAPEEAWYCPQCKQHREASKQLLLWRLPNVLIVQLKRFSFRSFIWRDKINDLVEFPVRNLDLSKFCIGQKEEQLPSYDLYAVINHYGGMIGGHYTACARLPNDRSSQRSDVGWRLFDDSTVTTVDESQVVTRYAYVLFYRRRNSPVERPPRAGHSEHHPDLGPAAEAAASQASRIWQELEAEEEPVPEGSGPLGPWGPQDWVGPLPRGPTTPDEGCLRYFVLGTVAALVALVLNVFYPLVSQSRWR
Method in brief: (§1)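 Labelled DUBs from HEK293T lysate were NeutrAvidin-enriched, digested with LysC and trypsin, and run by diaPASEF LC-MS/MS. Before that, each 495 µg sample in Tris/CHAPS/IGEPAL buffer with protease inhibitors was treated in triplicate with fragment at 200 µM or vehicle for 3 h, then with Biotin-Ahx-Ub-VS at 0.5 µM final for 1 h. Values are average log2 ratios of fragment over vehicle by unpaired t-test, based on global-median-normalised Spectronaut label-free quantities from proteins with ≥2 unique peptides.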

[2] = molecular target: T2, USP22 (UniProt Q9UPT9)
T2 sequence (whole entry): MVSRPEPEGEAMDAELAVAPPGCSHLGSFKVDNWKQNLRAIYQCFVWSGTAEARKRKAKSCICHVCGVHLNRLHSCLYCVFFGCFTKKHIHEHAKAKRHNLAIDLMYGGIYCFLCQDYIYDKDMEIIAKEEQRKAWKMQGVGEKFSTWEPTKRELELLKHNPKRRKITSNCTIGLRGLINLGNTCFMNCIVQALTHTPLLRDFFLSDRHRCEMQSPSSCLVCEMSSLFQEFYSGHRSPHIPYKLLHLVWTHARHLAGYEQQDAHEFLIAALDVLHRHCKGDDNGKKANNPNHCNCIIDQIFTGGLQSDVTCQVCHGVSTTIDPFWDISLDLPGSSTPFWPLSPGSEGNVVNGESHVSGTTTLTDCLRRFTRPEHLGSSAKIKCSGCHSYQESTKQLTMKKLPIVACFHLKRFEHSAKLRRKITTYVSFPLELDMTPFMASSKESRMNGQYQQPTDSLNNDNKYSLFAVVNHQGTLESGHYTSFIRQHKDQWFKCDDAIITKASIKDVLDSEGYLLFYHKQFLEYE
Method in brief: as §1

[3] = molecular target: USP24 (UniProt Q9UPU5)
USP24, sequence (Q9UPU5 whole entry): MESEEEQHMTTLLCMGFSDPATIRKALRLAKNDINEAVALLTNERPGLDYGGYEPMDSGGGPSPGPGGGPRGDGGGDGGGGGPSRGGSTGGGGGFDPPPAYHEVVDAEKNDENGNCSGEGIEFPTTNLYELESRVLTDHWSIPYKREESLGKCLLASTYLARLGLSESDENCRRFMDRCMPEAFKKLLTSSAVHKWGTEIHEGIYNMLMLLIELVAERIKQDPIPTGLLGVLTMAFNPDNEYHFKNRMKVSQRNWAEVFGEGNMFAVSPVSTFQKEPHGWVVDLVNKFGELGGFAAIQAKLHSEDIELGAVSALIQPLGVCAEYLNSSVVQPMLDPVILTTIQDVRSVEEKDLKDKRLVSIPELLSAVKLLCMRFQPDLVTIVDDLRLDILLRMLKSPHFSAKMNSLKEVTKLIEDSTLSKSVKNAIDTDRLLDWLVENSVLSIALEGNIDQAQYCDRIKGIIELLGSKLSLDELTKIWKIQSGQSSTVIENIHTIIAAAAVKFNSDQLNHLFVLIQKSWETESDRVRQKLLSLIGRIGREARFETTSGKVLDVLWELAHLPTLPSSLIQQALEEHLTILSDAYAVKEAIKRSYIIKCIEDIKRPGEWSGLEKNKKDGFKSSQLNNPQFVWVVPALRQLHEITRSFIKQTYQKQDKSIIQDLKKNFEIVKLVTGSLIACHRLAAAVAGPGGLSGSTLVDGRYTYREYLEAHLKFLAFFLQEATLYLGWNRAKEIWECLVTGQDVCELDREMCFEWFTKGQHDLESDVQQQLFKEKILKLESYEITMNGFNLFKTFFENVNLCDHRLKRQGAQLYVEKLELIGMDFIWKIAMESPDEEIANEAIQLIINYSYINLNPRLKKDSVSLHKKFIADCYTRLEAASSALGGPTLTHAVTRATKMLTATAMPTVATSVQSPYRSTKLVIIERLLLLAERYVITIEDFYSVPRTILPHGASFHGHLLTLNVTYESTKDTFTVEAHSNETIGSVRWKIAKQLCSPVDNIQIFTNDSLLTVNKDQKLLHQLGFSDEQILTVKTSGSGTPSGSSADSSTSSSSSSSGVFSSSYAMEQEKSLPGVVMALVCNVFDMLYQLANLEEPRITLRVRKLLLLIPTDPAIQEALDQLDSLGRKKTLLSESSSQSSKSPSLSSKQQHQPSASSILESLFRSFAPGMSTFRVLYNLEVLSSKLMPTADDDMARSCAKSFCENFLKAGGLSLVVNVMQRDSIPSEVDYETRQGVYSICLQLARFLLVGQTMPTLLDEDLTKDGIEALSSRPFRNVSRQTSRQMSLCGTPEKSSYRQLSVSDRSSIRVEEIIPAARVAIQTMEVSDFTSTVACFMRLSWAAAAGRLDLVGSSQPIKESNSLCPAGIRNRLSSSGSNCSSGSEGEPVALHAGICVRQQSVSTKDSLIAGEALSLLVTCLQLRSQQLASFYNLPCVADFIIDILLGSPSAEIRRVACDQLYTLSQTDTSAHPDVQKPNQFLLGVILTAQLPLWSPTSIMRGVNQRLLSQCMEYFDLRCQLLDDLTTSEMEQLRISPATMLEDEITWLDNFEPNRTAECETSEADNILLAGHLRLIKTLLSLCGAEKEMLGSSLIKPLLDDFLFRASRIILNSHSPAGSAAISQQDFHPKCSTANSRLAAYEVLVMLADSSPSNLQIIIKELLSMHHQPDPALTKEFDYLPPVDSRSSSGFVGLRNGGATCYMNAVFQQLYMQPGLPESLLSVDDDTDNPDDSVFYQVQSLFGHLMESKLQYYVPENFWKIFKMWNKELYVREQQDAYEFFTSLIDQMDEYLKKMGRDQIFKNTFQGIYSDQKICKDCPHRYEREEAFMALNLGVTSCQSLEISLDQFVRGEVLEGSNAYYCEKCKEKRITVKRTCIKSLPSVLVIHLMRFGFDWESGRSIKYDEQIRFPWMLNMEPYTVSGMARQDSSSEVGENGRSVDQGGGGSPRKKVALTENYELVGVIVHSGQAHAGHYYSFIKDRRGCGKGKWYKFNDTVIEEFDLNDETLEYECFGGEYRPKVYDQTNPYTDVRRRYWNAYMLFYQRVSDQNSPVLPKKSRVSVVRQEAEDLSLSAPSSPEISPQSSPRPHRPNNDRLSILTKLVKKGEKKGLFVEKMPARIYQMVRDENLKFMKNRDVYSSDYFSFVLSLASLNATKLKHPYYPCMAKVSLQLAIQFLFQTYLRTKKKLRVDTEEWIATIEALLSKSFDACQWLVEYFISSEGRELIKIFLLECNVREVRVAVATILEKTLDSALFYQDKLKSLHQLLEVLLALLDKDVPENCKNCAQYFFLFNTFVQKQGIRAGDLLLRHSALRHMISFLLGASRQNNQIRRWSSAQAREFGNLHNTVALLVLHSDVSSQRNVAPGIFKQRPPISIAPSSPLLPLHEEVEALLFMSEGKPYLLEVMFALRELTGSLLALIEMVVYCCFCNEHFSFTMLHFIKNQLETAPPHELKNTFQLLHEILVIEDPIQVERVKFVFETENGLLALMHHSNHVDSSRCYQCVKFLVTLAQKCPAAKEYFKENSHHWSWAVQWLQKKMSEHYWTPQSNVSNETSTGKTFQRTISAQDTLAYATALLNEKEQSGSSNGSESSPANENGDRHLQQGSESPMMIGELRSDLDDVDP
Method in brief: as §1

[4] = molecular target: T3, USP25 (UniProt Q9UHP3)
T3 sequence (whole entry): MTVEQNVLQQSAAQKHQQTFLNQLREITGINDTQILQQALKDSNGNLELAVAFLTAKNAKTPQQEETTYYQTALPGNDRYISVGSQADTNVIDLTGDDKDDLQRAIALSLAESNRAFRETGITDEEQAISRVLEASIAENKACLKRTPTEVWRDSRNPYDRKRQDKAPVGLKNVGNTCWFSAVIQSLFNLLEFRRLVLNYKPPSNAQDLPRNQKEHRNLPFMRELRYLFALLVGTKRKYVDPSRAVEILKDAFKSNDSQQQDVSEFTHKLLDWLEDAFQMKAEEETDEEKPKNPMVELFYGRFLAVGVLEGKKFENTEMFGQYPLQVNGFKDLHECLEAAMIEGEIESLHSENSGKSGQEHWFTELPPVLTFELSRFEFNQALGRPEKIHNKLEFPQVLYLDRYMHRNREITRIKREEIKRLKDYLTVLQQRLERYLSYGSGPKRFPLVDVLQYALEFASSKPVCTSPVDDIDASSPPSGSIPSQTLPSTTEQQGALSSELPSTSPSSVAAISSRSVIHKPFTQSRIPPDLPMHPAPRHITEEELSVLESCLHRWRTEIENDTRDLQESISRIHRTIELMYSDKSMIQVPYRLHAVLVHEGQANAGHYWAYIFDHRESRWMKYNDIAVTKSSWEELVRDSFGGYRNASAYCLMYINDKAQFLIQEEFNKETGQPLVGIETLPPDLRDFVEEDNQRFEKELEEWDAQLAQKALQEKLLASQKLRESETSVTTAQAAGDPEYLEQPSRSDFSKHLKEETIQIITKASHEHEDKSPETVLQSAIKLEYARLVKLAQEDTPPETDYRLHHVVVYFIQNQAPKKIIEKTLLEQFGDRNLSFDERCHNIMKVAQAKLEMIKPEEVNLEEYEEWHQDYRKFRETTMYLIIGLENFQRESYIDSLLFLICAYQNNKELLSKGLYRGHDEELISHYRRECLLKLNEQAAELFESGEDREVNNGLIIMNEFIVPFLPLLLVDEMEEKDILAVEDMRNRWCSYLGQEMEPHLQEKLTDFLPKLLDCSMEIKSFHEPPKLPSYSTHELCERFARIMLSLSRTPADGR
Method in brief: as §1

[5] = molecular target: T4, USP28 (UniProt Q96RU2)
T4 sequence (whole entry): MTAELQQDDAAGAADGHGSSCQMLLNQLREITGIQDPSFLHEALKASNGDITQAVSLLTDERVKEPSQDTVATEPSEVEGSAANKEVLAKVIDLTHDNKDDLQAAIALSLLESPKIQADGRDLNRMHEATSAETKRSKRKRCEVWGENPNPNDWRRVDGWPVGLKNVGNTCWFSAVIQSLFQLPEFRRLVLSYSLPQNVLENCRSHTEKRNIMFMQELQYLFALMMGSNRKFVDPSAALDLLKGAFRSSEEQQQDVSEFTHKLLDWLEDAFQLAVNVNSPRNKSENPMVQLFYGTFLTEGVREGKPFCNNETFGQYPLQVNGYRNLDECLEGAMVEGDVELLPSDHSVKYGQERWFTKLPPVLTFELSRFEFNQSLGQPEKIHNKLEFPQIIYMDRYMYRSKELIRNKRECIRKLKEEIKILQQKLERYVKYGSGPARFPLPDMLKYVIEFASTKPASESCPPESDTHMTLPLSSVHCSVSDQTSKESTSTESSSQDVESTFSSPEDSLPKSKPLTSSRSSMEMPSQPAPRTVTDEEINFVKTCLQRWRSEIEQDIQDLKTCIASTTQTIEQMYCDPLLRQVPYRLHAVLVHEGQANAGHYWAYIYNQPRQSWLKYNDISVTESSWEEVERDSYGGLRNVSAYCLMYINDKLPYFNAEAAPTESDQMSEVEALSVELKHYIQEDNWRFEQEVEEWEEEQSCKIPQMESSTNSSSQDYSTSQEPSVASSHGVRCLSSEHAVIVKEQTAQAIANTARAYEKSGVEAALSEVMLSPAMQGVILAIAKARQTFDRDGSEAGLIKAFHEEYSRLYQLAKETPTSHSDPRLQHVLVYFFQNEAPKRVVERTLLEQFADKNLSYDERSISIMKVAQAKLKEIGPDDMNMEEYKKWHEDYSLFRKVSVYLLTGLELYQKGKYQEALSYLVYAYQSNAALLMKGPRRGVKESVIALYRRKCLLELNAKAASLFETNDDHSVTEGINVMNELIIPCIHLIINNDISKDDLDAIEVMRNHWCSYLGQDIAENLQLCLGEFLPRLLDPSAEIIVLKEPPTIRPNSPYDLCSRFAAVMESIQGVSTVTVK
Method in brief: as §1

Measured: log2 ratio of Biotin-Ahx-Ub-VS probe labelling

COc1ccccc1C(C)NC(=O)CCl (stereo not given)
inactive: [1] -0.243 | [2] -0.46 | [3] -0.363 | [4] -0.536 | [5] -0.666
